# APP 5UTR inh = APP translation inhibition; SH-SY5Y APP 5'UTR-luciferase reporter, luminescence; 0.82% of 190,000 active; inhibition, % at 2 µM;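 active = inhibition above a set limit, derived from the sample mean plus 3 SD, cut at about 45% in these data; inconclusive = one replicate passes the limit while the other fails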
# Ba/F3 V617F tox = loss of viability in JAK2V617F-driven Ba/F3 cells. Ba/F3 EpoR-JAK2V617F viability, ATP luminescence. AID 1446. 1.1% of 220,000 active. inhibition, % at 5.6 µM;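 active = inhibition above the campaign mean plus 3 SD over all tested compounds, cut at about 24% in these data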;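 note: cytokine-independent growth of Ba/F3 cells driven by EpoR plus mutant JAK2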
# IEC-6 tox-1 = counter-screen for KLF5 inhibitors: cytotoxicity in IEC-6 cells; IEC-6 cytotoxicity, luminescence viability; inhibition, % at 5 µM; 0.78% of 290,000 active; AID 1825; in the data active = inhibition above about 22%
# aSyn 5UTR inh = 5' untranslated region of α-synuclein, MLPCN primary screen; alpha-synuclein 5'UTR reporter, inhibitor activity; inhibition, % (tested at 7.5 µM); 0.82% of 300,000 active; AID 1813; in the data active = inhibition above about 60%; inconclusive = no clear call, values can overlap the other calls;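 note: H4 neuroglioblastoma cells stably carrying SNCA 5'UTR luciferase fusion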
# BaF3 parental = counter-screen for JAK2V617F inhibitors: parental Ba/F3 viability inhibitors; CellTiter-Glo ATP luminescence; inhibition, % at 5.6 µM; 1.1% of 220,000 active; AID 1486;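 active = inhibition above a per-campaign cutoff, the mean inhibition of all tested compounds plus 3 SD, cut at about 27% in these data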
# KLF5 inhibitor = suppresses KLF5 promoter-driven expression | DLD-1 KLF5 promoter-luciferase reporter, luminescence | inhibition, % at 5 µM | AID 1700 | 0.23% of 290,000 active;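 active = inhibition above a per-plate limit of that plate's mean compound inhibition plus 3 SD, cut at about 60% in these data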;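 note: higher means less KLF5 promoter-driven luciferase light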
# KLF5 confirm = KLF5 inhibition, confirmation assay; shares compounds with KLF5 inhibitor; 79% of 610 active; inhibition, % at 4 µM; AID 1834; DLD-1 KLF5 promoter firefly luciferase reporter, luminescence;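 active = inhibition above a set limit taken from the earlier primary screen, cut at about 63% in these data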
# IEC-6 tox-2 = counter-screen for KLF5 inhibitors: cytotoxicity in rat IEC-6 cells; shares compounds with KLF5 inhibitor; IEC-6 rat intestinal cells, viability luminescence; inhibition, % at 4 µM; 56% of 610 active; AID 1905; in the data active = inhibition above about 23%;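 note: cells exposed to compounds for 48 hours before viability read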
# Hits are given with their value; n = inactive; u = inconclusive; x = not tested or not shown. The list is not random: actives were taken first. Their share in the collection is about 2.2%.
SMILES,APP 5UTR inh,Ba/F3 V617F tox,IEC-6 tox-1,aSyn 5UTR inh,BaF3 parental,KLF5 inhibitor,KLF5 confirm,IEC-6 tox-2
CNC(=O)c1sc2nc(-c3ccc(OC)cc3)cn2c1C,n,n,n,n,n,n,x,x
CCN1CCN(c2ncnc3sc(C)c(-c4ccccc4)c23)CC1,x,x,n,n,x,n,x,x
COc1ccc(C(CNC(=O)c2cccc(S(=O)(=O)NCc3ccccc3)c2)N(C)C)cc1 (centres undefined),x,x,n,n,x,n,x,x
CCCc1ccc(C(=O)O/N=C(\N)c2ccccn2)cc1,x,x,n,72,x,102,97,n
COc1ccc2[nH]c(C(=O)N/N=C/c3ccc(O)cc3O)cc2c1,x,x,n,n,x,84,83,32
CC(C)(C)c1ccc(/C=N/Nc2ccc(C(=O)O)cc2)cc1,n,n,24,n,n,66,94,34
CN(C)c1ccc(/C=N/Nc2cccc(C(=O)O)c2)cc1,x,x,n,77,x,75,109,n
COc1ccc(S(=O)(=O)Nc2cccc(-c3ccc4nncn4n3)c2)cc1F,63,81,59,n,79,70,81,34
O=C(O)c1ccc(COc2ccccc2Cl)cc1,n,n,n,n,n,n,x,x
Nc1c(C(=O)NC2CC2)c2nc3ccccc3nc2n1-c1ccc2c(c1)OCO2,n,n,n,n,n,n,x,x
CC(C)c1ccc(OCc2cccc(C(=O)N/N=C/c3cccnc3)c2)cc1,n,n,n,n,n,n,x,x
CC1=NN(c2nc3ccccc3[nH]2)C(=O)C1Cc1ccccc1 (centres undefined),x,97,n,n,81,63,81,n
CC1=Nc2cc(C(=O)NCc3ccco3)ccc2Sc2ccc(C)cc21,96,84,80,101,80,68,83,62
O=C(COC(=O)C1C2CC3OC(=O)C1C3C2)Nc1ccccc1 (centres undefined),x,x,n,n,x,n,x,x
Cn1c2ccccc2c2cc(C(=O)N3CCOCC3)sc21,n,n,n,n,n,66,n,n
Cc1nn(-c2ccc(Cl)cc2)c(=O)c2ccccc12,n,n,n,n,n,n,x,x
CCn1cc(CN2CCCC(C(=O)Nc3ccc(-c4cscn4)cc3)C2)cn1 (centres undefined),x,x,n,n,x,n,x,x
Cc1ccc(Sc2c(CO)c(-c3ccccc3)nn2C)cc1,95,80,86,n,82,72,84,56
O=c1cc(-c2ccccc2)[nH]c2ccccc12,94,82,84,68,79,65,83,57
O=C(Nc1ccc(NC(=O)c2ccco2)c(Cl)c1)c1ccccc1,n,n,n,n,n,n,x,x
COc1ccc(Cl)cc1C(=O)Nc1nc2ccccc2[nH]1,x,x,n,89,x,80,70,n
Cc1ccc(S(=O)(=O)N(C)C)cc1NC(=O)C(C)OC(=O)C1CCCC1 (centres undefined),x,x,x,n,x,x,x,x
COc1cc(/C=N/O)ccc1OCc1ccc(C(=O)O)cc1,82,n,n,116,n,84,95,n
O=C(Cn1c(-c2ccccc2)c[n+]2ccsc12)c1ccc([N+](=O)[O-])cc1,n,n,n,n,n,n,x,x
CCN(CC)S(=O)(=O)c1cc(OC)ccc1N=Nc1ccc(O)c2ncccc12,x,x,n,u,x,87,87,n
SMILES,APP 5UTR inh,Ba/F3 V617F tox,IEC-6 tox-1,aSyn 5UTR inh,BaF3 parental,KLF5 inhibitor,KLF5 confirm,IEC-6 tox-2
COc1cc(C(=O)N/N=C/c2cc([N+](=O)[O-])cs2)cc(OC)c1OC,95,81,78,n,77,79,76,59
O=C(CSc1nnc2ccc(-c3ccncc3)nn12)c1cccs1,n,n,n,n,n,63,n,n
CCCCC(=O)NC(c1ccc(C(C)C)cc1)c1ccc2cccnc2c1O (centres undefined),x,x,n,112,x,69,80,46
COc1cccc(-c2ccc3nnc(SCC(=O)Nc4ccc(NC(C)=O)cc4)n3n2)c1,x,x,x,n,x,x,x,x
COc1cc(C(=O)N/N=C(\C)Cc2ccccc2)cc(OC)c1OC,94,86,84,n,80,76,n,n
O=C(NCCc1ccccc1)c1ccc2c(c1)OCCO2,x,x,n,106,x,97,95,n
Cc1ccc(C)n1Cc1ccccc1Cl,n,n,n,n,n,n,x,x
O=C(CCCc1ccccc1)c1ccc2c(c1)OCCO2,n,n,n,86,n,70,88,n
COc1ccc2cc1Oc1ccc(cc1)C[C@H]1c3cc(c(OC)cc3CCN1C)Oc1c(OC)c(OC)cc3c1[C@H](C2)N(C)CC3,x,x,x,n,x,x,x,x
COc1cccc(CC(=O)OCC(=O)N(C)CC(=O)Nc2ccc(Cl)c(C(F)(F)F)c2)c1,x,x,x,n,x,x,x,x
CC(C)(C)c1ccc(/C=N/Nc2cccc(C(=O)O)c2)cc1,n,n,n,n,n,n,x,x
CCOC(=O)N1CCN(C(=O)CSc2nnc3[nH]c(=O)c(C)c(C)n23)CC1,x,x,x,n,x,x,x,x
CCN(CC)c1ccc(/C=N/NC(=O)c2cccc(S(=O)(=O)Nc3ccccc3OC)c2)c(O)c1,70,n,31,95,n,74,79,33
Cc1ccc(-c2nc3cc(N)ccc3o2)cc1,n,n,n,n,n,n,x,x
NC(=O)N=Nc1c(O)n(Cc2ccccc2)c2ccc(Br)cc12,x,x,n,n,x,n,x,x
O=Cc1ccc2ccc3cccnc3c2n1,x,x,n,n,x,78,n,n
N/C(=N\OC(=O)c1ccc2ccccc2c1)c1ccccn1,n,n,n,96,n,86,n,n
CCCSc1nsc(SCCC)c1C#N,n,n,n,n,n,n,x,x
COc1cc(/C=N/NS(=O)(=O)c2ccc3ccccc3c2)ccc1OCc1ccc(C(=O)O)cc1,x,n,n,84,n,65,n,n
O=C(CSc1nc(=O)n(Cc2ccccn2)c2c1CCC2)Nc1ccc(F)cc1F,x,x,x,n,x,x,x,x
CCOC(=O)c1c(NC(=O)COc2ccccc2F)sc2c1CC(C)(C)NC2(C)C,x,x,x,n,x,x,x,x
O=C(O)c1ccc(N/N=C/c2c(F)cccc2Cl)cc1,x,x,n,n,x,66,n,n
CSc1nccc(N/N=C/c2ccccc2)n1,x,x,n,n,x,n,x,x
O=C(NCCc1ccco1)C(=O)NCC1OCCCN1S(=O)(=O)c1ccc(F)cc1 (centres undefined),x,x,n,n,x,n,x,x
O=C(NC1CCCCC1)NC1C2CC3CC(C2)CC1C3 (centres undefined),x,x,n,n,x,n,x,x
SMILES,APP 5UTR inh,Ba/F3 V617F tox,IEC-6 tox-1,aSyn 5UTR inh,BaF3 parental,KLF5 inhibitor,KLF5 confirm,IEC-6 tox-2
Cn1c(-c2ccc(F)cc2)cnc1NCc1cccc(F)c1,n,n,n,n,n,n,x,x
O=C(CN1C(=O)c2ccccc2S1(=O)=O)c1ccccc1Cl,x,x,n,101,x,70,n,n
C=CCS/C(N)=N\N=C\c1cc(Br)cc([N+](=O)[O-])c1O,x,n,n,n,n,n,x,x
O=C(NCc1ccccn1)c1ccc(OC2CCN(Cc3ccc(Cl)s3)CC2)cc1,x,x,n,n,x,n,x,x
O=C(NCCc1ccccc1)c1ccc2c(c1)OCCCO2,x,x,n,107,x,100,109,n
Cc1cc(NC2CCCCC2)nc2ccccc12,n,n,n,n,n,n,x,x

# Bioassay records from PubChem BioAssay.
